Results as given in PubChem BioAssay (Tox21).
Results filed as inconclusive are left out. Entries that show only a call come without a potency. Active and inactive are the calls of the source. The call rests on the fitted dose curve; in most records, active means well fitted cell-killing curve with a large enough effect in the repeat runs; inconclusive means weak or mixed curves, or effect the other way; inactive means flat fitted curve, though single readings scatter.

Test: qHTS assay to identify small molecule agonists of the TGF-beta/Smad signaling pathway - cell viability counter screen (AID 1346829); further: top concentration of the series differs between compounds; nearly all actives have a fitted effect of over 45% in size
Conditions: SBE-bla HEK293T viability, CellTiter-Glo luminescence, 5 h; series mostly up to 76.8 µM
Source text: National Center for Advancing Translational Sciences [NCATS]
NIH Chemical Genomics Center [NCGC]
U.S. Environmental Protection Agency [EPA]
National Institutes of Environmental Health Sciences [NIEHS]
National Toxicology Program [NTP]
U.S. Food and Drug Administration [FDA]
Transforming growth factor beta (TGF-beta) superfamily consists of a large number of structurally related dimeric proteins that act as hormones or local mediators in regulating a wide range of biological functions. This superfamily includes TGF-betas themselves, the bone morphogenetic proteins (BMPs) and the activins. These ligands induce oligomerization of serine/threonine receptor kinases and phosphorylate the cytoplasmic signaling molecules of Smad protein family. CellSensor SBE-bla HEK 293T cell line (Life Technologies, Carlsbad, CA), responsive to TGF-beta was used to screen Tox21 10K compound library for identification of agonists/antagonists of the Smad signaling pathway. This cell line contains a beta-lactamase reporter gene under control of the Smad binding element (SBE) stably integrated into HEK 293T cells. Also cytotoxicity of the compounds was tested in parallel by measuring the cell viability using CellTiter-Glo assay system in the same wells.
Tox21 Assay Protocol Summary:
SBE-bla HEK 293T cells were dispensed at 4,000/well in 6 uL of assay medium into black wall/clear-bottom 1536-well plates using a Multidrop Combi (ThermoFisher Scientific, Waltham, MA) dispenser. After the assay plates were incubated at 37 C and 5% CO2 for an overnight, 23 nL of compounds dissolved in DMSO, positive controls or DMSO only was transferred to the assay plate by a Pintool station (Kalypsys, San Diego, CA). The assay plates were incubated at 37 C and 5% CO2 for 5 hr. One uL of LiveBLAzer B/G FRET substrate (Life Technologies) was added using a Flying Reagent Dispenser (FRD, Aurora Discovery, San Diego, CA) and the plates were incubated at room temperature for 2 hr. Fluorescence intensity (405 nm excitation, 460 nm and 530 nm emissions) was measured using an Envision plate reader (PerkinElmer, Shelton, CT). For cytotoxicity read, 4 uL of CellTiter-Glo reagent (Promega Corporation, Madison, WI) was added to each well of the assay plates using FRD. After 30min incubation at room temperature, the luminescence intensity was measured using ViewLux plate reader (PerkinElmer).
With `C=C(Cl)Cl` the Potency was “inactive”.
With `CC(C)OC(=O)Cc1ccccc1` the Potency was “inactive”.
For `CN(C)C(=O)Nc1cccc(OC(=O)NC(C)(C)C)c1`, the Potency was “inactive”.
For `O=C(Cl)OCCOCCOC(=O)Cl`, the Potency was “inactive”.
For `c1ccc2sc(SNC3CCCCC3)nc2c1`, the Potency was “inactive”.
In the case of `CCCSP(=S)(OCC)Oc1ccc(SC)cc1` (stereo not given), the Potency is reported as “inactive”.
In the case of `SCc1ccccc1`, the Potency is reported as “inactive”.
With `C=CC(C)(CCC=C(C)C)OC(=O)c1ccccc1N` (stereo not given) the Potency was “inactive”.
With `CC(C)CCCCCCCOC(=O)c1ccccc1C(=O)OCCCCCCCC(C)C` the Potency was “inactive”.
In the case of `CCCC[N+]1(C)[C@@H]2CC(OC(=O)[C@H](CO)c3ccccc3)C[C@H]1[C@@H]1O[C@@H]12` (stereo not given in full), the Potency is reported as “inactive”.
With `CC(C)c1ccc(OP(=O)(Oc2ccc(C(C)C)cc2)Oc2ccc(C(C)C)cc2)cc1` the Potency was “inactive”.
For `CCCCC(CC)CO[N+](=O)[O-]` (stereo not given), the Potency was “inactive”.
In the case of `CCOP(=S)(OCC)Oc1ccc(S(C)=O)cc1` (stereo not given), the Potency is reported as “inactive”.
In the case of `CCc1ccccc1N`, the Potency is reported as “inactive”.
In the case of `CC(C)(C#N)C(C)(C)C#N`, the Potency is reported as “inactive”.
With `CC(C)C1(C)N=C(c2ncccc2C(=O)O)NC1=O` (stereo not given) the Potency was “inactive”.
With `Cc1nnc(-c2ccccc2)c(=O)n1N` the Potency was “inactive”.
With `CCCCCCCCP(=O)(O)O` the Potency was “inactive”.
With `CCCCCCCCCCCCN(C)C` the Potency was “inactive”.
For `FC(F)OC(F)(F)C(F)Cl` (stereo not given), the Potency was “inactive”.
For `CCOP(=S)(OCC)SCSc1cc(Cl)ccc1Cl`, the Potency was “inactive”.
In the case of `Oc1cccc(Cl)c1`, the Potency is reported as “inactive”.
For `C[N+]1(CCF)[C@@H]2CC[C@H]1CC(OC(=O)C(O)(c1ccccc1)c1ccccc1)C2` (stereo not given in full), the Potency was “inactive”.
With `CC(O)CN1CCN(CC(=O)[O-])CCN(CC(=O)[O-])CCN(CC(=O)[O-])CC1.[Gd+3]` (stereo not given) the Potency was “inactive”.
With `CCOC(=O)c1cncn1C(C)c1ccccc1` (stereo not given) the Potency was “inactive”.
For `CC(C)c1ccc(NC(=O)N(C)C)cc1`, the Potency was “inactive”.
With `COC(=O)Cc1ccccc1` the Potency was “inactive”.
With `CCC1(CC)C(=O)NC(=O)NC1=O` the Potency was “inactive”.
For `OCCCl`, the Potency was “inactive”.
With `CC(Oc1cc(Cl)c(Cl)cc1Cl)C(=O)O` (stereo not given) the Potency was “inactive”.
With `CCOC(=O)c1cn2nc(OP(=S)(OCC)OCC)cc2nc1C` the Potency was “inactive”.
For `COC1CC(=C(c2cccs2)c2cccs2)C[N+](C)(C)C1` (stereo not given), the Potency was “inactive”.
For `CN1C[C@H](C(=O)N[C@]2(C)O[C@@]3(O)[C@@H]4CCCN4C(=O)[C@H](Cc4ccccc4)N3C2=O)C=C2c3cccc4[nH]cc(c34)C[C@H]21`, the Potency was “inactive”.
For `O=[N+]([O-])/C=C/c1ccccc1`, the Potency was “inactive”.
For `O=C(NC(=O)c1cc(F)c(F)cc1Cl)Nc1cc(F)ccc1N1CCC(C(=O)O)CC1`, the Potency was “inactive”.
For `CC(C)(C)NCC(O)c1cc(Cl)c(N)c(C(F)(F)F)c1` (stereo not given), the Potency was “inactive”.
In the case of `ClCc1ccccc1Cl`, the Potency is reported as “inactive”.
In the case of `C1CS1`, the Potency is reported as “inactive”.
For `C[Si](Cn1cncn1)(c1ccc(F)cc1)c1ccc(F)cc1`, the Potency was “inactive”.
With `CON(C)C(=O)Nc1ccc(Cl)cc1` the Potency was “inactive”.
